Consider three molecules from PubChem BioAssay (EPA / NIEHS).

SMILES strings stand for the structures. Values joined by “and” are separate entries in the source; they are usually repeats but may differ in a detail not shown here. Equal entries are not always repeated. Inconclusive results are not listed. Active and inactive are the calls of the source. Rule for the calls, unless noted: active = hit-call score of the fitted dose curve at least 0.9, where 1 is the maximum; inactive = score below 0.9.

Test [1] is described as follows: VALA_TUBHUV_Antagonist_CellCount: Viability Assessment in the VALA Sciences human Umbilical Vein Endothelial Tubule Formation (TUBHUV) Antagonism Assay (AID 2284310; active = hit-call score of the fitted dose curve at least 0.9, where 1 is the maximum). In short, it runs like this:
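HUVEC co-cultured with HDF (1:3) 3 days in 10 ng/ml VEGF, then 3 days with compounds in VEGF medium. Fixed, nuclear stain and CD31 immunofluorescence, imaged; cell counts fitted versus 0.1% DMSO, loss of signal read as lower viability.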

A short description of test [2]: VALA_TUBIPS_Agonist_TubuleLength: VALA Sciences human iPS-derived Endothelial Tubule Formation (TUBIPS) Agonism Assay (AID 2284311; active = hit-call score of the fitted dose curve at least 0.9, where 1 is the maximum). In short, it runs like this:
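Human iPS-derived endothelial cells were exposed to compound for 72 h. Tubule formation was imaged by high-content fluorescence and scored as gain of signal relative to DMSO vehicle (agonist mode).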

Read-out in test [3]: E-selectin (Homo sapiens) (UniProt P16581)
Kind of test: BSK_IMphg_ESelectin: BioMAP Diversity Plus: IMphg Assay for Eselectin Biomarker Activity (AID 2284291). As to conditions: primary human endothelial cells with macrophages. In short, it runs like this: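 Human venular endothelial cell–macrophage co-culture, E-selectin measured by ELISA 24 h after chemical dosing. Signal fitted in the positive direction against DMSO as negative control and baseline.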

The nature of test [4]: BSK_IMphg_SRB: Viability Assessment in the BioMAP Diversity Plus: IMphg Assay (AID 2284292).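 Note: measured one day after compound addition.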 The conditions noted are these: primary human endothelial cells with macrophages. In short, it runs like this: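 Human venular endothelial cells with macrophages, 24 h after chemical dosing; total protein by 0.1% SRB staining after 10% TCA fixation, read at 560 nm. Positive-direction fitting versus DMSO baseline.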

Read-out in test [5]: Macrophage colony-stimulating factor (MCSF), CSF1 (gene 1435)
Kind of test: BSK_IMphg_MCSF: BioMAP Diversity Plus: IMphg Assay for Macrophage colony-stimulating factor (MCSF) Biomarker Activity (AID 2284293). The conditions noted are these: primary human endothelial cells with macrophages. In outline: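 Co-culture of human venular endothelial cells and macrophages, 24 hours of chemical exposure. M-CSF quantified by ELISA, with parallel SRB total-protein staining for cytotoxicity; activity fitted relative to DMSO.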

Read-out in test [6]: Interleukin-10 (IL10), IL10 (gene 3586)
Briefly: BSK_IMphg_IL10: BioMAP Diversity Plus: IMphg Assay for Interleukin-10 (IL10) Biomarker Activity (AID 2284294). As to conditions: primary human endothelial cells with macrophages. In short, it runs like this: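 Human venular endothelial cells cocultured with macrophages, dosed 24 h; IL-10 measured by ELISA, activity relative to DMSO. Cytotoxicity assessed in parallel cultures by sulforhodamine B total-protein staining.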

Test [7] in a line: BSK_IMphg_SRB.Mphg: Macrophage Viability Assessment in the BioMAP Diversity Plus: IMphg Assay (AID 2284295). As to conditions: primary human endothelial cells with macrophages. In outline:
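Venular endothelial cells co-cultured with macrophages, read 24 h after dosing. Total protein measured by 0.1% SRB staining after 10% TCA fixation, absorbance at 560 nm. Fitted in positive direction against DMSO baseline.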

Read-out in test [8]: Thrombomodulin, THBD (gene 7056)
Briefly: BSK_LPS_Thrombomodulin: BioMAP Diversity Plus: LPS Assay for Thrombomodulin Biomarker Activity (AID 2284296). The conditions noted are these: primary human HUVEC with PBMC. In outline:
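Human umbilical vein endothelial cells co-cultured with PBMC and stimulated with LPS; cell-surface thrombomodulin measured by ELISA 24 hours after compound. Gain or loss versus DMSO; cytotoxicity checked by SRB staining in parallel cultures.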

Read-out in test [9]: CD69, CD69 (gene 969)
Kind of test: BSK_LPS_CD69: BioMAP Diversity Plus: LPS Assay for CD69 Biomarker Activity (AID 2284303). As to conditions: primary human HUVEC with PBMC. In short, it runs like this: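 Human umbilical vein endothelial cells co-cultured with PBMC under LPS stimulation, chemical exposure 24 h; cell-surface CD69 measured by ELISA and fitted in the positive direction versus DMSO.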

Test [10] can be described thus: IUF_NPC2c_oligodendrocyte_migration_120hr: Leibniz Research Institute for Environmental Medicine (IUF) 120-hour Neural Progenitor Cell Migration Assay for Oligodendrocyte Migration (NPC2c) (AID 2284297).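 Note: O4-positive oligodendrocyte migration distance divided by radial glia migration distance.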 In short, it runs like this: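 Human fetal cortex-derived neural progenitor spheres (0.3 mm) were plated on poly-D-lysine/laminin in N2 differentiation medium and exposed to 7 concentrations for 120 h, with half-medium renewal at day 3. Oligodendrocyte migration distance was normalized to radial glia migration, relative to DMSO.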

Test [11] can be described thus: IUF_NPC2a_radial_glia_migration_120hr: Leibniz Research Institute for Environmental Medicine (IUF) 120-hour Neural Progenitor Cell Migration Assay for Radial Glia Migration (NPC2a) (AID 2284298). In short, it runs like this:
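Single 0.3 mm primary human fetal-cortex (GW 16-19) NPC spheres were plated on poly-D-lysine/laminin in N2 differentiation medium and exposed from day 0 for 120 h, half-medium refreshed day 3. Migration distance came from Hoechst nuclei-density imaging, relative to DMSO.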

The nature of test [12]: IUF_NPC2a_radial_glia_migration_72hr: Leibniz Research Institute for Environmental Medicine (IUF) 72-hour Neural Progenitor Cell Migration Assay for Radial Glia Migration (NPC2a) (AID 2284299). In outline: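 Human fetal cortex (GW 16-19) neural progenitor spheres, 0.3 mm, plated on poly-D-lysine/laminin in N2 differentiation medium with compound from day 0. Radial glia migration distance (um, sphere core edge to migration edge) measured manually in four directions on 72 h brightfield images; well mean used.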

A short description of test [13]: IUF_NPC2b_neuronal_migration_120hr: Leibniz Research Institute for Environmental Medicine (IUF) 120-hour Neural Progenitor Cell Migration Assay for Neuron Migration (NPC2b) (AID 2284300). In short, it runs like this:
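Primary human fetal cortex neural progenitor spheres (0.3 mm) plated on poly-D-lysine/laminin in N2 differentiation medium, exposed 120 h with half-medium refresh at day 3. TUBB3-stained neuron distance from sphere core, normalized to radial glia migration, versus DMSO.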

Test [14] is described as follows: IUF_NPC3_neuronal_differentiation_120hr: Leibniz Research Institute for Environmental Medicine (IUF) 120-hour Neuronal Differentiation Assay (NPC3) (AID 2284301). In short, it runs like this: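 Single 0.3 mm neurospheres from human fetal cortex were plated in differentiation medium containing test compound. Medium was half-replaced on day 3. After 120 h cells were fixed, immunostained and imaged, and neuronal fraction was scored against DMSO control.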

A short description of test [15]: IUF_NPC4_neurite_length_120hr: Leibniz Research Institute for Environmental Medicine (IUF) 120-hour Neuronal Morphology Assay for Neurite Length (NPC4) (AID 2284302). In outline: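 Read-out is mean neurite length in µm of TUBB3-positive neurons, skeletonized from high-content fluorescence images after 120 h. Single 0.3 mm primary human neural progenitor spheres differentiated on poly-D-lysine/laminin under continuous compound exposure; DMSO was baseline.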

Test [16] in a line: IUF_NPC5_oligodendrocyte_differentiation_120hr: Leibniz Research Institute for Environmental Medicine (IUF) 120-hour Oligodendrocyte Differentiation Assay (NPC5) (AID 2284304; active = hit-call score of the fitted dose curve at least 0.9, where 1 is the maximum;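 note: primary human fetal neural progenitor spheres plated to migrate and differentiate; share of O4-positive cells among Hoechst nuclei found by CNN image analysis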). In short, it runs like this: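 Primary human fetal (GW 16-19) neural progenitor spheres (0.3 mm) plated on poly-D-lysine/laminin in N2 differentiation medium, exposed from day 0 for 120 h with half-medium refresh at day 3; O4-positive cells as percent of Hoechst nuclei, CNN-identified, versus DMSO.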

Test [17] is described as follows: IUF_NPC4_neurite_area_120hr: Leibniz Research Institute for Environmental Medicine (IUF) 120-hour Neuronal Morphology Assay for Neurite Area (NPC4) (AID 2284305; active = hit-call score of the fitted dose curve at least 0.9, where 1 is the maximum). In outline:
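Neurite area is read out as the mean pixel area, excluding nuclei, of skeletonized TUBB3-positive neurons imaged after 120 h. Primary human neural progenitor spheres differentiated on poly-D-lysine/laminin with compound present from day 0. Activity was referenced to DMSO controls.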

A short description of test [18]: IUF_NPC2-5_cytotoxicity_72hr: Cytotoxicity Assessment at 72 hours in the Leibniz Research Institute for Environmental Medicine (IUF) Neural Progenitor Cell Migration and Differentiation Assay for Cytotoxicity (NPC2-5) (AID 2284306; active = hit-call score of the fitted dose curve at least 0.9, where 1 is the maximum;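 note: LDH release into supernatant measured by resorufin fluorescence marking membrane damage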). In outline: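 Membrane integrity loss was scored from fluorescence (RFU) of resorufin generated by LDH in culture supernatant, 72 h after dosing. Differentiating human progenitor spheres received seven serial compound concentrations alongside a solvent control.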

Test [19] is described as follows: IUF_NPC2-5_cytotoxicity_120hr: Cytotoxicity Assessment at 120 hours in the Leibniz Research Institute for Environmental Medicine (IUF) Neural Progenitor Cell Migration and Differentiation Assay (NPC2-5) (AID 2284307; active = hit-call score of the fitted dose curve at least 0.9, where 1 is the maximum). In outline: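 Human fetal neural progenitor spheres (0.3 mm, GW 16-19 cortex) were plated on poly-D-lysine/laminin in N2 differentiation medium and exposed for 120 h, with half-medium refresh at day 3. LDH release into supernatant was read by resorufin fluorescence.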

Test [20] can be described thus: IUF_NPC2-5_cell_number_120hr: Cell Number Assessment at 120 hours in the Leibniz Research Institute for Environmental Medicine (IUF) Neural Progenitor Cell Migration and Differentiation Assay (NPC2-5) (AID 2284308).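 Note: count of Hoechst-stained nuclei in migration zone around plated human neural progenitor spheres.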 In short, it runs like this:
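Primary human fetal neural progenitor spheres (GW 16-19, 0.3 mm) plated on poly-D-lysine/laminin in N2 differentiation medium, exposed from day 0 for 120 h with half-medium refresh at day 3; Hoechst-positive nuclei counted in migration area versus DMSO control.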

E-selectin (Homo sapiens), sequence (P16581 whole entry, looked up): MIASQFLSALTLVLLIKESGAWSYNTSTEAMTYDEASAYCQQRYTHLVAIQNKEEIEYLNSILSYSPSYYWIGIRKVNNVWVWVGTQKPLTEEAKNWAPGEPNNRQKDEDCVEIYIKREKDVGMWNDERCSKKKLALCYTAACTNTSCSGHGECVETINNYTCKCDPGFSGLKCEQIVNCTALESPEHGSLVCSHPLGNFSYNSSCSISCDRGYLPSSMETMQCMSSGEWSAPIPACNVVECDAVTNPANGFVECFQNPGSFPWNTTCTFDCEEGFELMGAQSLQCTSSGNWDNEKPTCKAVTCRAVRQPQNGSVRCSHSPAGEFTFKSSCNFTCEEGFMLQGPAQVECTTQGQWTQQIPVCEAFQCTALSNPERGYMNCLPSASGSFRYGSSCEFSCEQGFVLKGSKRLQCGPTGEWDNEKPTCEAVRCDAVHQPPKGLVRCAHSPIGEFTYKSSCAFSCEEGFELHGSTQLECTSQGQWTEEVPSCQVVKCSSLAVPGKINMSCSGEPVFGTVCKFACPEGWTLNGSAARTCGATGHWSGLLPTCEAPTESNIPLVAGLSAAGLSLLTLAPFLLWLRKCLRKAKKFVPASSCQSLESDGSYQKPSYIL

For the molecule `CC(C)c1cccc(C(C)C)c1N1C(=O)c2ccc(O)cc2C1=O`, the outcome in test [1] and in test [2] was inactive.

What is called AC50 is the concentration at which the activity in the assay is half-maximal. Turning to `Cn1cnc([N+](=O)[O-])c1Sc1ncnc2nc[nH]c12`, the AC50 in test [3] was 2.5 µM (active) and 9.29 µM (active); in test [5] it was 14.7 µM (active) and 8.87 µM (active); in [6] it was 12.6 µM (active). The result in test [4], in test [7], in test [8] and in test [9] was inactive.

As to `O=P(OC(CCl)CCl)(OC(CCl)CCl)OC(CCl)CCl`, the result in [10], in test [12], in test [13], in [14], in test [15] and in [17] was inactive. Moreover, the call in [18], in test [19] and in test [20] was inactive. Further, the AC50 is 5.38 µM (active) in test [11] and 4.15 µM (active) in test [16].
